Experimental data taken from ChEMBL document CHEMBL1157539, “Thousands of chemical starting points for antimalarial lead identification” (Nature, 2010).

What was measured:
Assay type in all cases: functional
Plasmodium falciparum [1] = assay: GSK_TCMDC: Inhibition of Plasmodium falciparum 3D7 in whole red blood cells, using parasite LDH activity as an index of growth. Test compounds present at 2uM
Plasmodium falciparum [2] = assay: GSK_TCMDC: Inhibition of Plasmodium falciparum Dd2 in whole red blood cells, using parasite LDH activity as an index of growth. Test compounds present at 2uM
HepG2 = assay: GSK_TCMDC: Percent inhibition of human HepG2 cell line. Test compounds present at 10uM.

| Compound | Inhibition (Plasmodium falciparum [1]) | Inhibition (Plasmodium falciparum [2]) | Inhibition (HepG2) |
| --- | --- | --- | --- |
| Br.Cc1ccc(OCCCON2C(=N)N=C(N)NC2(C)C)cc1C | 96% | 94% | 57% |
| COCn1ccc2c3c(N)nc(N)nc3ccc21 | 88% | 1% | 63% |
| CCN(CC)CCN(Cc1ccc(-c2ccc(C(F)(F)F)cc2)cc1)C(=O)c1ccc(-c2ccc(NC(=O)OC)cc2C)cc1 | 93% | 42% | 66% |
| Cn1c(N=C2NC3(c4ccccn4)NC(=Nc4nc5ccccc5n4C)NC3(c3ccccn3)N2)nc2ccccc21.O=C(O)C(F)(F)F (stereo not drawn) | 99% | 44% | 12% |
| Cc1cc(Cl)c(Cl)cc1NC(=O)Nc1cccc(C(F)(F)F)c1 | 93% | 99% | 1% |
| O=C(NCCN1CCC(c2ccncc2)CC1)c1ccc(Nc2nccc(Nc3ccc(Oc4ccccc4)cc3)n2)cc1 | 100% | 90% | 17% |
| O=C(NCCc1ccccc1)N(Cc1ccccc1-c1cccc(CNCCc2ccccc2)c1)C1CCN(Cc2ccccc2)CC1.O=C(O)C(F)(F)F | 100% | 88% | 100% |
| Cl.c1cc2[nH]c(CCCCc3nc4cc(C5=N[C@H]6CCCC[C@H]6N5)ccc4[nH]3)nc2cc1C1=N[C@H]2CCCC[C@H]2N1 | 90% | 88% | 5% |
| c1ccc(C(c2ccccc2)N2CCN(C(c3cccnc3)c3nnnn3C3CCCC3)CC2)cc1 (stereo not drawn) | 83% | 59% | 4% |
| O=C(O)C(F)(F)F.Oc1ccc(CC2CCCN(c3nc(NCCCOc4ccccc4-c4ccccc4)nc(N4CCNCC4)n3)C2)cc1 (stereo not drawn) | 95% | 77% | 56% |
| CC(C)C(C)(C#N)NC(=O)CSc1nc2ccc([N+](=O)[O-])cc2s1 (stereo not drawn) | 95% | 81% | 0% |
| COc1ccc2nccc([C@@H](O)CN3CCC(NC(=O)c4ccc(Cl)c([N+](=O)[O-])c4)CC3)c2c1 | 88% | 43% | 14% |
| CCN1CCN(CCNc2c3ccccc3nc3ccccc23)CC1.Cl | 93% | 8% | 45% |
| COc1ccc(NC(=O)[C@H](Cc2ccccc2)Nc2cc(C)nc(NCCc3ccc(F)cc3)n2)cc1.O=C(O)C(F)(F)F | 100% | 82% | 17% |
| Oc1ccc(Br)cc1-c1nc2ccc(Cl)cc2nc1-c1cc(Br)ccc1O | 100% | 64% | 0% |
| O=C(NCC1CCN(CCN2CCC(c3cn(CCO)c4ccccc34)CC2)CC1)c1ccc(-c2ccc(C(F)(F)F)cc2)cc1 | 100% | 100% | 100% |
| O=C(c1ccc(Cl)cc1)C1CCCN(C2CCN(CCc3ccccc3)CC2)C1 (stereo not drawn) | 96% | 51% | 37% |
| C[C@@H](N/C(=N\c1ccc(-c2ccccc2)cc1)Nc1ccc(C#N)cc1O)c1ccc(Br)cc1 | 99% | 95% | 9% |
| O=C1C(c2ccccc2)=C(Nc2cc(Cl)cc(Cl)c2)c2ccccc21 | 96% | 94% | 0% |
| O=C(N[C@H]1CCN(Cc2ccc(OCCCN3CCCCC3)cc2)C1)c1cc(Cl)cc(Cl)c1 | 99% | 35% | 13% |
| Br.CC1(C)NC(N)=NC(=N)N1OCCCCCOc1ccccc1 | 95% | 97% | 61% |

| Compound | Inhibition (Plasmodium falciparum [1]) | Inhibition (Plasmodium falciparum [2]) | Inhibition (HepG2) |
| --- | --- | --- | --- |
| Clc1ccccc1CN1CCC(NCc2cccc(-n3ccnc3)c2)CC1.O=C(O)C(F)(F)F | 100% | 43% | 6% |
| Cn1c(=O)c2cc(C(=O)NCCCN3CCCCCC3)sc2c2ccccc21 | 99% | 99% | 32% |
| CC1(CCCCN2CCC(Oc3ccc(F)cc3F)CC2)C(=O)Nc2ccccc21.Cl (stereo not drawn) | 99% | 6% | 6% |
| Cn1cccc1C(=O)C(=O)Nc1ccc(-c2ccc(-c3nc4cc(F)ccc4[nH]3)cc2)cc1 | 92% | 33% | 44% |
| CCNc1cc(C(=O)N[C@@H](Cc2ccccc2)[C@H](O)CNCc2cccc(OC)c2)c(OC)c(N2CCCCS2(=O)=O)c1 | 97% | 96% | 11% |
| COc1ccc(C(C(=O)NC2CCN(C[C@H](O)c3ccnc4ccc(OC)cc34)CC2)N2CCN(Cc3ccccc3)CC2)cc1 (stereo partly drawn) | 100% | 72% | 18% |
| CCCCNCc1ccc(-c2nc(CN(C(=O)Nc3cc([N+](=O)[O-])ccc3F)C3Cc4ccccc4C3)cs2)cc1.O=C(O)C(F)(F)F | 87% | 13% | 15% |
| O=C(/C=C/c1ccc(Cl)c(Cl)c1)NCCCCCN1CCC(NC(=O)c2cccc(Cl)c2)CC1 | 98% | 23% | 12% |
| COc1cc(C)nc2ccc(NC(=O)Nc3ccc([N+](=O)[O-])cc3C)cc12 | 90% | 52% | 10% |
| Cc1ccc(C)c(Cn2c(N3CCC(C(=O)NCc4cccs4)CC3)nc3ccccc32)c1 | 89% | 73% | 0% |
| COc1cc2ncnc(Nc3ccc(OCc4ccccc4Br)c(Cl)c3)c2cc1OC.Cl | 96% | 6% | 25% |
| Cl.Ic1cc(CNC2CCCCC2)ccc1OCc1cccc(COc2ccc(CNC3CCCCC3)cc2I)c1 | 93% | 34% | 0% |
| Cc1cccc2nc(-c3cccc(-c4cccc(NC(=O)C(C)CN5CCN(C)CC5)c4)c3)[nH]c12 (stereo not drawn) | 99% | 99% | 17% |
| O=C(Nc1ccc([N+](=O)[O-])cc1)Nc1nc2ccc(Cl)cc2s1 | 92% | 33% | 63% |
| Cl.Oc1ccc2ccccc2c1CNCCC1CCCCC1 | 99% | 99% | 16% |
| COc1cccc(NC(=O)c2cc(Br)cc(N3CCN(c4ccncc4)CC3)c2)c1.O=C(O)C(F)(F)F | 100% | 79% | 30% |
| Cc1cccc2nc(-c3ccc(-c4cccc(CNCCCNS(C)(=O)=O)c4)s3)[nH]c12.O=C(O)C(F)(F)F | 99% | 19% | 20% |
| C=CCc1cc(C2CCN(CCCCNC(=O)c3ccc(-c4ccc(C#N)cc4)cc3)CC2)c(OCC(N)=O)c2c1CCCC2 | 100% | 92% | 43% |
| CC(NCCc1cccc(Cl)c1)C(O)c1ccc(OCCCCCCOc2ccc(C(O)C(C)NCCc3cccc(Cl)c3)cc2)cc1 (stereo not drawn) | 100% | 100% | 96% |
| COc1ccc2nccc([C@@H](O)CN3CCC(NC(=O)C(c4cc5ccccc5s4)N4CC(C)OC(C)C4)CC3)c2c1 (stereo partly drawn) | 93% | 44% | 12% |
| Cc1ccccc1CNC(=O)Nc1cccc(-c2csc(NC(=N)N)n2)c1 | 99% | 14% | 2% |

| Compound | Inhibition (Plasmodium falciparum [1]) | Inhibition (Plasmodium falciparum [2]) | Inhibition (HepG2) |
| --- | --- | --- | --- |
| Cc1cccc2nc(-c3cccc(-c4cccc(CNCC5CCCO5)c4)c3)[nH]c12.O=C(O)C(F)(F)F (stereo not drawn) | 100% | 99% | 26% |
| COc1cc(CNCCCCCCNCc2cc(OC)cc3ccccc23)c2ccccc2c1.CS(=O)(=O)O | 100% | 94% | 57% |
| Cl.O=C(CCCC(=O)Nc1ccc(C2=NCCN2)cc1)Nc1ccc(C2=NCCN2)cc1 | 91% | 81% | 3% |
| COc1cc([N+](=O)[O-])ccc1NC(=O)Nc1ccc(OC(F)(F)F)cc1 | 84% | 72% | 14% |
| Cc1cccc2nc(-c3ccc(-c4ccc(NC(=O)NCc5cccc(F)c5)cc4)cc3)[nH]c12 | 97% | 12% | 46% |
| COc1ccc2nccc(N3CCC(SCCNCc4ccc5c(n4)NC(=O)CS5)C3)c2n1.Cl (stereo not drawn) | 95% | 100% | 34% |
| CC(CN(C)C)C(=O)Nc1ccc(-c2cccc(-c3nc4cc(C(F)(F)F)ccc4[nH]3)c2)cc1 (stereo not drawn) | 100% | 85% | 30% |
| Cc1ccccc1C1CCN(C2CCC(NC(=O)/C=C/c3cccc(Cl)c3Cl)CC2)CC1 (stereo not drawn) | 94% | 23% | 74% |
| COc1ccc(-c2cc(NCc3ccc(-n4ccnc4)cc3)nc(Nc3ccccc3)n2)cc1 | 100% | 79% | 8% |
| NC(=O)c1cccc(C(=O)Nc2ccc(-c3cccc(-c4nc5cc(F)ccc5[nH]4)c3)cc2)c1 | 94% | 5% | 45% |
| COc1ccc(NC(=O)[C@H](Cc2ccccc2)Nc2cc(C)nc(NCCc3ccccn3)n2)cc1.O=C(O)C(F)(F)F | 99% | 39% | 0% |
| COc1ccc(CCCN2C(=O)C(c3ccccc3)(c3ccccc3)N=C2N)cc1.O=C(O)C(F)(F)F | 94% | 76% | 21% |
| CC(=O)Nc1ncc(C(=O)Nc2cccc(-c3cccc(-c4nc5ccccc5[nH]4)c3)c2)s1 | 92% | 38% | 16% |
| Cc1cc(NC(=O)c2cccs2)ccc1OC1CCN(Cc2ccccc2)CC1.O=C(O)C(F)(F)F | 95% | 91% | 10% |
| O=C(Nc1ccc([N+](=O)[O-])cc1)c1nn(-c2ccccc2)cc1/N=C/c1cccc(O)c1 | 98% | 37% | 10% |
| Cc1ccnc(NC(c2cccc(Cl)c2Cl)c2ccc3cccnc3c2O)c1 (stereo not drawn) | 86% | 38% | 46% |
| Cc1ccc(-c2ccn(Cc3cccc(OCc4ccccc4)c3)n2)cn1.Cc1ccc(-c2ccnn2Cc2cccc(OCc3ccccc3)c2)cn1 | 82% | 64% | 0% |
| COc1ccc(NC(=O)/C=C/c2ccc(Oc3ccccc3Cl)c([N+](=O)[O-])c2)cc1OCCN(C(C)C)C(C)C | 99% | 97% | 31% |
| O=C(Nc1cccc(-c2ccc(-c3nc4ccccc4[nH]3)s2)c1)c1ccncc1 | 92% | 29% | 67% |
